An excerpt weighted towards active compounds, which were near 3.7% of everything screened.
TIM10 inh = inhibits growth of TIM10 yeast strain; S. cerevisiae TIM10 strain growth, BacTiter-Glo luminescence, 24 h; inhibition, % at 10 µM; actives 1.4% (n = 330,000);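 active means inhibition of 40% or more at the single tested concentration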;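 further: wild-type TIM10 isogenic control strain grown at permissive 25 °C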
tim10-1 inh = tim10-1 yeast growth inhibition; S. cerevisiae tim10-1 ts strain growth, BacTiter-Glo, 24 h; inhibition, % at 20 µM; actives 2.2% (n = 330,000); AID 463190;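 active means inhibition of at least 40%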;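 further: mutant grown at 25 °C; 0% = DMSO wells with yeast and 100% = wells holding no yeast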
NLRP3 yeast inh = inhibitors of NALP3 inflammasome in yeast; Yeast reconstituted NLRP3/ASC/caspase-1, beta-gal luminescence, 24 h; actives 0.39% (n = 330,000); inhibition, % at 10 µM;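 active means inhibition of 50% or more; inactive means inhibition below 50%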;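 further: plate controls were induced DMSO wells for no effect and uninduced yeast grown without galactose for full effect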
PfHsp90 set2 = reduces growth (ATP signal) of yeast expressing P. falciparum Hsp90. S. cerevisiae expressing PfHsp90, BacTiter-Glo ATP, 48 h; yeast lacking PDR1 and PDR3 efflux regulators. inhibition, % at 9.4 µM. actives 0.32% (n = 310,000);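 active means every replicate shows inhibition above about 80%, whatever the replicate mean, limit read from the data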;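 further: 0% = DMSO neutral controls and 100% = 20 µM radicicol positive controls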
tim23-1 inh = tim23-1 yeast growth inhibition; S. cerevisiae tim23-1 growth, BacTiter-Glo luminescence, 24 h; inhibition, % at 20 µM; actives 1.3% (n = 330,000); AID 463212;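 active means growth inhibition of the mutant yeast at or above 50%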;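 further: temperature-sensitive mutant grown at 25 °C; plate controls were DMSO-treated mutant yeast for no effect and medium wells lacking yeast for full effect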
tim10-1 confirm = tim10-1 yeast growth inhibition, confirmed; inhibition, % at 20 µM; AID 463213; shares compounds with tim10-1 inh; S. cerevisiae tim10-1 ts strain growth, BacTiter-Glo, 24 h; actives 56% (n = 7,400);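 active means inhibition of yeast growth at or above a set limit in either of two repeat tests at 20 µM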;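 further: tim10-1 mutant grown at permissive 25 °C to find synthetic lethal compounds; 0% = DMSO yeast wells and 100% = medium wells without yeast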
An asterisk follows results filed as active; / = no result shown; ! = not confirmed by another sample.

SMILES | TIM10 inh | tim10-1 inh | NLRP3 yeast inh | PfHsp90 set2 | tim23-1 inh | tim10-1 confirm
Cc1ccc(N2C(=O)c3ccc(N)cc3C2=O)cc1 | 4 | 32 | 30 | / | 23 | /
CC1(C)Cc2c(sc(NC(=O)C(=O)N3CCN(CCO)CC3)c2C(N)=O)CO1 | 7 | 22 | 20 | -20 | 7 | /
C[C@H](CO)N1C[C@H](C)[C@@H](CN(C)Cc2ccncc2)Oc2c(NS(=O)(=O)c3ccccc3)cccc2C1=O | 3 | -6 | 21 | -1 | -10 | /
N#Cc1c(-c2ccccc2)nc(SCc2cccc(Cl)c2)[nH]c1=O | 17 | 42* | 11 | -33 | 33 | 27
CCOc1cc(-c2cc(-c3ccc(C)cc3)nc(N)c2C#N)ccc1O | 33 | 42* | 27 | -17 | 22 | 26
O=C(/C=C\Nc1ccc2c(c1)OCO2)c1ccc2c(c1)OCO2 | -13 | -19 | 18 | 7 | -1 | /
CCn1nc(NC(C)=O)c2cc3cccc(C)c3nc21 | 15 | 10 | 15 | -32 | 4 | /
Cc1c(C(=O)O)sc(S(=O)(=O)N2CCN(C(=O)CCc3ccccc3)CC2)c1C(=O)O | 10 | -1 | 16 | / | 7 | /
O=C(Nc1ccc2c(c1)OCO2)c1cccc2c1C(=O)N(Cc1cccnc1)C2 | 35 | 43* | 10 | 5 | 20 | 34*
O=C(Nc1nnc(-c2ccc3c(c2)CCCC3)o1)c1c(F)cccc1F | 10 | 13 | -3 | -22 | 37 | /
OCCNc1ncnc2c1sc1nc(N3CCOCC3)c3c(c12)CCC3 | 18 | 49* | 6 | -43 | 35 | 25
Nc1cc(S(=O)(=O)C(F)(F)F)ccc1C(=O)O | -20 | -11 | -11 | -5 | -1 | /
Cc1ccc(C2CC2C(=O)NNC(=S)Nc2ccc(Cl)cc2)cc1 (stereo not given) | 7 | 46* | 8 | 11 | 4 | 31
Cc1cccc(N2CCN(C(=O)C3CCN(S(=O)(=O)c4cccc5nsnc45)CC3)CC2C)c1 (stereo not given) | 10 | 40* | 7 | 8 | 4 | 17
COc1cc(/C=C2\SC(=S)N(NC(=O)c3ccccc3O)C2=O)ccc1O | 31 | 44* | 17 | -6 | 34 | 32*
COc1ccc(-n2ncc(S(=O)(=O)c3ccccc3)c2-c2ccc(Cl)cc2)cc1 | 3 | 41* | -1 | 36 | 32 | 25
CCOc1ccc(N(CC(=O)NCC2CCCO2)C(=O)CCC(=O)Nc2nccs2)cc1 (stereo not given) | -7 | 21 | -4 | 7 | 12 | /
O=C1Nc2ccccc2N(O)N1c1ccc(Cl)cc1 | 5 | 5 | 6 | 35 | 3 | /
O=C(CN1C(=O)NC2(CCOc3ccccc32)C1=O)c1ccc(F)c(F)c1 (stereo not given) | -5 | 32 | 21 | / | -1 | /
CCS(=O)(=O)c1ncc(Cl)c(C(=O)Nc2ccc(S(=O)(=O)N3CCC(C)CC3)cc2)n1 | -14 | 42* | -1 | -17 | 40 | -34
Cc1cc(N)n2ncc(-c3ccc(F)cc3)c2n1 | 24 | 50* | 17 | -3 | 40 | 39*
Nc1nc(-c2ccc3ccccc3c2)cs1 | 35 | 43* | 24 | -3 | 50 | 10
CCOC(=O)C1(Cc2ccccc2C)CCCN(C(=O)c2cc(C3CC3)[nH]n2)C1 (stereo not given) | -3 | 22 | 18 | 36 | 12 | /
Cc1ccc2c(c1)COc1c3ccc(C(=O)N[C@@H](C)CO)cc3nn1-2 | 12 | 15 | 11 | 4 | 23 | /
O=C(CCN1CCCCC1)c1ccccc1 | 5 | 10 | 0 | -5 | 21 | /
SMILES | TIM10 inh | tim10-1 inh | NLRP3 yeast inh | PfHsp90 set2 | tim23-1 inh | tim10-1 confirm
Cc1ccc2[nH]c(C(=O)N3CCCC(Nc4ccc(F)cc4)C3)cc2c1 (stereo not given) | 17 | 51* | 26 | 9 | 36 | 3
COc1cc(Cl)c(C)cc1NC(=S)NN | 32 | 41* | 3 | -10 | 44 | 27
CCOc1ccc(-c2csc(/C(C#N)=C\c3ccc(O)c([N+](=O)[O-])c3)n2)cc1 | 20 | 30 | 24 | -22 | 17 | /
CC(C)(C)OC(=O)N1CCC[C@H]1c1nnc(SCc2ccc(Cl)cc2Cl)o1 | 19 | 40* | 20 | -22 | 38 | 18
CCOC(=O)c1ccc(N=c2scc(C)n2CC)cc1 | 10 | 43* | 21 | -4 | 33 | 22
COc1ccc(N2CCN(C(=O)CSc3nnc(-c4cc5ccccc5cc4O)n3C)CC2)cc1 | 22 | 45* | 5 | 0 | 33 | 19
Cc1ccc(S(=O)(=O)N2CCCCC2)cc1C(=O)OC1CCCCC1=O (stereo not given) | 14 | 41* | 2 | / | 28 | 28
Cc1cc(C)n(CCc2nc(-c3cc4ccccc4o3)cs2)n1 | 23 | 43* | 18 | 8 | 43 | 30
Cc1c(C)n(Cc2ccccc2)c2ccc(C(=O)OCCN(C)C)cc12 | 36 | 41* | 30 | 1 | 26 | 43*
Cc1nc(N)sc1-c1csc(Nc2ccc(Cl)cn2)n1 | 31 | 57* | 1 | -25 | 48 | 38*
C=CCc1c(C)nc(SC)nc1Nc1ccc(C(=O)O)cc1 | -13 | 22 | 6 | -6 | 2 | /
OC1CCN(c2ncnc3c2nnn3Cc2c(F)cccc2Cl)CC1 | 15 | 43* | -8 | -1 | 17 | 26
Cc1ccc(NC(=O)C(C)N2C(=O)C3C4CC(C(Br)C4Br)C3C2=O)cc1 (stereo not given) | 24 | 48* | -5 | / | 19 | 32*
COc1cccc2sc(N(CCCN(C)C)C(=O)c3ccc(S(=O)(=O)N4CCc5ccccc5C4)cc3)nc12 | 8 | 26 | 12 | 12 | 1 | /
c1ccc(-c2ccc(-n3ccnc3)cc2)cc1 | 13 | -4 | 11 | 3 | -12 | /
CCCC(=O)N(CCN1CCOCC1)c1nc2c(C)ccc(C)c2s1 | 5 | 42* | 11 | 3 | 29 | -4
Cc1ccnc(NC(c2ccccc2)c2ccc3cccnc3c2O)c1 (stereo not given) | / | / | / | -32 | / | /
N/C(=N\OC(=O)c1ccc(Cl)c(Cl)c1)c1ccccn1 | 20 | 20 | 25 | -18 | 15 | /
COc1cnc(-c2ccccn2)nc1Oc1ccccc1 | -38 | -5 | 12 | -5 | -8 | /
Cc1ccc(F)c([C@H]2[C@@H]3C=CCC[C@@]3(C)C(=O)N2Cc2ccccc2)c1 | 40 | 45* | -41 | / | 47 | 42*
O=C(NNC(=S)Nc1ccc(Br)cc1)c1ccc(N2CCOCC2)c([N+](=O)[O-])c1 | 14 | 44* | 21 | -25 | 28 | 18
CCOC(=O)C(Sc1cc(-c2ccccc2)nc2ncnn12)C(C)=O (stereo not given) | 11 | 41* | 14 | -6 | 15 | 30*
N#CCCCSc1nnc(CSc2nc3ccccc3s2)n1-c1ccccc1 | 20 | 29 | 15 | 3 | 17 | /
